# Assay outcomes: PubChem, National Center for Advancing Translational Sciences (NCATS)
# TDP1 cell CPT = growth inhibition of DT40 Tdp1-/-;hTDP1 cells with camptothecin (screen for TDP1 inhibitors); chicken DT40 Tdp1-/-;hTDP1 cells + 20 nM CPT, ATP luminescence, 48 h; Potency, µM (titrated, usually from 46.2 µM), for the others: top-dose activity change, negative = growth inhibition, usual class: inhibitors; 420,000 tested, 12% active; AID 686979; also: potency is read from the fitted curve at half-maximal effect; nearly all actives have a fitted effect of over 55% in size
#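 Chicken DT40 Tdp1-/- cells stably complemented with human TDP1 were seeded at 400 cells/well in medium containing 20 nM camptothecin, exposed to pin-transferred compounds, and grown at 37 °C for at least 48 hr. Viability was read as ATP luminescence.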
# DT40 TDP1 no CPT = qHTS for Inhibitors of human tyrosyl-DNA phosphodiesterase 1 (TDP1): qHTS in cells in absence of CPT. DT40 Tdp1-/- hTDP1 cells, no CPT, ATP luminescence, 48 h. Potency, µM (highest dose often 46.2 µM), for inactives: at the highest dose activity change, negative = growth inhibition, most hits filed as inhibitors. 420,000 tested, 15% active. AID 686978, 2013; also: potency is read from the fitted curve at half-maximal effect; nearly all actives have a fitted effect of over 55% in size
#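 Luminescent ATP content (CellTiter-Glo) served as the growth readout. Knockout chicken DT40 cells expressing human TDP1 were exposed to compounds without camptothecin for a minimum 48 hr at 37 °C.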
# HT1080NT lethal = kills 2HG-producing HT-1080-NT fibrosarcoma cells; HT-1080-NT fibrosarcoma viability, CellTiter-Glo ATP luminescence, 48 h; 360,000 tested, 1.6% active; Potency, µM (highest dose often 46.1 µM), for inactives: top-dose activity, negative = less viability, most hits filed as cytotoxic;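 also: NT is the 2HG producing partner of a matched IDH1 knockdown line; potency is read from the fitted curve at half-maximal effect; 0% = DMSO-treated cells and -100% = media-only wells without cells; nearly all actives have a fitted effect of over 55% in size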
#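 A 48-hour cytotoxicity screen used HT-1080-NT cells plated 2 hours before compound delivery. ATP-based CellTiter-Glo luminescence measured viability, normalized to DMSO and no-cell controls.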
# HT1080 IDH1KD tx = HT-1080 IDH1 knockdown cell toxicity (counter line); HT-1080 IDH1 knockdown viability, ATP luminescence, 48 h; 360,000 tested, 2% active; Potency, µM (titrated, usually from 46.1 µM), for the others: at the top dose activity, negative = toxicity, hits mostly cytotoxic;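 also: potency is read from the fitted curve at half-maximal effect; 0% = DMSO wells and -100% = cell-free medium wells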
#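 CellTiter-Glo luminescence after 48 h compound exposure at 37 degrees C of IDH1-knockdown HT-1080 cells in 5% FBS RPMI. %Activity scaled between DMSO wells and cell-free media wells, with curves fitted and assigned curve classes.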
# IL-1B inflam inh = inhibitors of inflammasome signaling (IL-1 beta secretion). THP-1 LPS/ATP IL-1B secretion, AlphaLISA, 16 h; active compounds read low. activity change, % at 57.5 µM. 360,000 tested, 4.7% active; in the data active = activity change below about -50%; inconclusive = mostly about -30% to -49%
#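 Secreted IL-1B measured by AlphaLISA bead assay after 16 h compound exposure of THP-1 cells; compounds (final up to 57.5 uM) added 1 h before LPS (250 ng/mL) and ATP (1.25 mM) stimulation; lower signal means less secretion.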
# Starred values were filed as active, the others as inactive; ? = inconclusive; · = no result given; [ ] = another dose, or the depositor's remark. This is a sample that favours compounds with a hit; in the whole collection about 19% have one here. Unless noted, calls follow the shape of the dose curve; as a rule, active = well fitted curve in the direction sought with a large enough effect; inconclusive = small, poorly fitted or top-dose-only effect, or another doubt; inactive = no such curve, though single readings can be large; an effect the other way counts as inactive or inconclusive. Unless noted, % is scaled to controls: 0 for no effect and ±100 for the full control effect.
SMILES,TDP1 cell CPT,DT40 TDP1 no CPT,HT1080NT lethal,HT1080 IDH1KD tx,IL-1B inflam inh
Cc1oc2cc3oc(=O)c(CCC(=O)NCCc4ccccc4F)c(C)c3cc2c1C,23.1µM*,23.1µM*,·,·,·
CC1=C(/C=C/C(C)=C/C=C/C(C)=C/C=C/C=C(C)/C=C/C=C(C)/C=C/C2=C(C)C(=O)CCC2(C)C)C(C)(C)CCC1=O,-13.4%,-18.9%,·,·,·
O=c1[nH]nc(-c2ccc(F)cc2)cc1Cc1cccs1,-2.3%,-19.8%,-13.1%,-12.7%,26.6
Cc1cc(-c2n[nH]c(=S)n2-c2ccc(F)cc2)nn1C,-2.2%,8.2%,14.1%,6.4%,-7.2
CN1C(=O)C2(Oc3ccccc3C3CC(c4ccccc4)=NN32)c2ccccc21 (stereo not drawn),23.1µM*,?,-27.7%,-16.9%,-14.0
CCC(=O)c1ccc(OCC(O)CN(CCc2ccccc2)Cc2ccccc2)cc1 (stereo not drawn),?,20.6µM*,?,-9.8%,-80.0*
O=C(c1ccccc1)N1CCCc2ccccc21,-17.7%,?,1.0%,1.9%,15.2
CCSc1nc2c(c(=O)n(C)c(=O)n2C)n1Cc1ccc(Cl)cc1,20.6µM*,18.4µM*,-1.8%,0.1%,0.0
COc1ccc(C2=NN(C(C#N)c3ccc(OC)c(OC)c3)C(c3ccccc3)C2)cc1 (stereo not drawn),?,20.6µM*,-25.1%,-15.1%,-22.1
CCN(CC)C(=O)c1cccc(-c2csc(C(O)c3cccc(OC)c3)n2)c1 (stereo not drawn),23.1µM*,4.61µM*,?,?,-17.5
CSc1ccc(CCNC(=O)C(C)n2c(C)c3cnn(-c4ccccc4)c(=O)c3c2C)cc1 (stereo not drawn),25.9µM*,?,·,·,·
CN(C)c1ccc(CNCc2cccnc2)cc1,1.6%,-24.6%,20.3%,8.6%,15.6
Cc1ccc(/C=C2\SC(=S)N(CC3CCCO3)C2=O)o1 (stereo not drawn),?,?,-0.5%,-0.9%,-96.4*
CCCc1c(C)c2cccc(C)c2[nH]c1=O,?,?,1.8%,10.9%,-17.4
c1ccc(-c2cnnc(N3CCCCC3)n2)cc1,-18.0%,-24.4%,-6.6%,-5.4%,1.9
O=C(NCC1CCCC(CNC(=O)N2CCc3ccccc32)C1)N1CCc2ccccc21 (stereo not drawn),-25.1%,-27.5%,?,20µM*,?
O=C(Nc1ccc(Cl)cc1)N1CCC(CN2CCCCCC2)CC1,?,23.1µM*,·,·,·
COc1ccccc1-c1cc(C(=O)Nc2cccnc2)no1,0.461µM*,0.461µM*,0.316µM*,0.251µM*,42.9
Cc1ccc(NC(=O)C(C)N2CCCc3ccccc32)cc1S(=O)(=O)N1CCOCC1 (stereo not drawn),-88.0%,6.51µM*,-1.2%,-4.8%,-7.2
O=c1c(O)c(-c2ccc3c(c2)OCO3)oc2ccccc12,18.4µM*,?,?,?,-0.8
COc1ccc(NC(=O)c2c(C)noc2-c2snnc2C)cc1,?,20.6µM*,?,?,-5.2
COc1ccccc1-c1nc2n(n1)C(c1ccccc1Cl)C(C(=O)Nc1cccnc1)=C(C)N2 (stereo not drawn),?,20.6µM*,·,·,·
COc1ccc(/C=c2\sc3nc(-c4ccccc4)c(-c4ccccc4)n3c2=O)cc1OC,?,16.4µM*,7.1%,2.7%,-8.6
CCCCNS(=O)(=O)c1ccc2nc(SCC(=O)Nc3ccccc3)[nH]c2c1,-1.3%,16.4µM*,-2.4%,-13.2%,0.0
O=C(C1=C[C@@H](c2ccc(C(F)(F)F)cc2)C[C@@H](OCCCCO)O1)N1CCCCCCC1,23.1µM*,?,0.6%,9.1%,-19.2
SMILES,TDP1 cell CPT,DT40 TDP1 no CPT,HT1080NT lethal,HT1080 IDH1KD tx,IL-1B inflam inh
CC(C)CNC(=O)C1(C)CCCN1C(=O)C(C)(C)Oc1ccc(Cl)cc1 (stereo not drawn),?,16.4µM*,5.0%,8.8%,41.7
Cc1cccc(NC(=O)c2nc[nH]c2C(=O)NCCCCCCNC(=O)c2[nH]cnc2C(=O)Nc2cccc(C)c2)c1,11.6µM*,23.1µM*,19.4%,19.4%,1.2
Cc1nnc(Sc2nc3c(c(=O)n(C)c(=O)n3C)n2Cc2ccc(Cl)cc2)s1,?,16.4µM*,7.8%,0.8%,20.1
CC(C)(C)C(=O)Nc1cccc(C(=O)Nc2cc(C(=O)O)cc(C(=O)O)c2)c1,17.3%,-0.7%,8.5%,2.7%,40.4
CCOC(=O)C1C(=O)NC(c2ccccc2)=NC1c1ccc(OC)cc1 (stereo not drawn),24.1%,-4.0%,6.6%,21.1%,3.0
COC(=O)CNC(=O)c1cnn(-c2ncc3c(n2)-c2ccccc2CCC3)c1C1CC1,-12.5%[9.04 µM],-26.5%,·,·,·
Cc1ccccc1C(=O)c1cccn1CC(=O)NCc1cccc(Cl)c1,-2.1%,1.1%,11.9%,9.2%,-6.1
O=C(CN1C(=O)NC2(CCCC2)C1=O)OCc1ccc(Cl)c(Cl)c1,16.4µM*,20.6µM*,-7.2%,-8.4%,-0.7
COc1ccc(-c2nn(C)c3sc(C(=O)N4CCN(c5cc(Cl)ccc5C)CC4)cc23)cc1OC,14.6µM*,18.4µM*,·,·,·
COC(=O)CCn1c(C)cc(C(=O)COc2ccccc2C(N)=O)c1C,20.6µM*,23.1µM*,-18.1%,?,-99.3*
CNCc1ccc(OCc2ccccc2)c(OC)c1,-19.7%,-11.0%,-17.8%,-0.6%,-13.8
CN1CC(c2ccccc2)Oc2ccccc2C1=S (stereo not drawn),-12.8%,-16.8%,-2.5%,0.8%,15.3
O=C(CSc1n[nH]c(-c2ccccc2)n1)c1ccc(O)c(O)c1,?,?,?,?,74.0
COc1ccccc1CNC(=O)CN(CCc1ccccc1)S(C)(=O)=O,-3.9%,-26.9%,1.3%,11.5%,4.0
O=C(NCc1ccccn1)C1CC(c2ccc(Cl)c(Cl)c2)=NO1 (stereo not drawn),?,20.6µM*,-20.4%,?,32.9
Cc1ccc(C(=O)O)cc1NS(=O)(=O)c1ccc2c(c1)oc(=O)n2C,-2.4%,-2.6%,14.7%,5.0%,26.9
CC(=O)c1c(C)nn(CC(=O)NC2CCCN(Cc3ccc(CC(C)C)cc3)C2)c1C (stereo not drawn),20.6µM*,?,-16.0%,-23.3%,-28.3
COc1cccc(N2CCN(Cc3nnc(-c4ccc5c(c4)OCO5)o3)CC2)c1,0.6%,-26.8%,·,·,·
CC(C)(C)c1ccc(Oc2nc3ccccn3c(=O)c2/C=C(\C#N)c2nc3ccccc3[nH]2)cc1,1.5%,-2.7%,·,·,·
COc1ccc(N2CCN(C(=O)CCNS(=O)(=O)c3ccc(C)cc3)CC2)cc1,?,?,0.1%,-4.4%,0.0
O=C(CNC(=O)c1ccc([N+](=O)[O-])cc1)c1ccccc1,0.9%,1.2%,22.5%,3.2%,-16.7
CCN1CCN(Cc2ccc(NC(=O)c3ccc(C)c(NC(=O)c4ccno4)c3)cc2C(F)(F)F)CC1,13µM*,6.51µM*,-14.4%,-9.8%,-65.1*
COc1ccc(-n2cc(CNCC3CC(=O)N(C4CC4)C3)c(-c3ccccc3Cl)n2)cc1 (stereo not drawn),16.4µM*,23.1µM*,-19.0%,-20.1%,?
